Our source for the growth values is PubChem BioAssay (NCI).

Compounds without any hit were thinned out: in the full panel of roughly 83,000, 20% have a hit.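 The endpoint reported here, percent growth, reads 100 for growth as untreated, 0 for no net growth and -100 for all cells dead.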 Unmarked numbers belong to inactive results. Activity calls are given as the source filed them. The calls were made as follows: active = growth percent below 10; inactive = the rest.

This assay relates to HL-60(TB) leukemia. Description: NCI-60 one-dose screen, 48 h (100 = growth as untreated, 0 = no growth, -100 = all killed). The following applies: 10 µM unless noted.
Regarding `COc1ccc(-c2nn(-c3cccc(NC(=O)Nc4ccccc4)c3)cc2-c2ccncc2)cc1Cl`, the growth is -10.6% (active).
In the case of `COc1cc2c(c(OC)c1)C1c3ccccc3NC(=O)N1CC2` (stereo not drawn) it was -3.91% (active).
The figure for `CCOC(=N)c1ccc(C(=N)OCC)cc1` is 101%.
